The panel holds about 79,000 compounds, 15% with a hit somewhere; the sample as a whole holds those more often. Values without a mark were called inactive. The source made the active and inactive calls. No stated cut-off is given here; in the data, active means growth inhibition above about 70%; inactive means the rest.
What was measured:
[1] = NCI Yeast Anticancer Drug Screen. Data for the rad50 strain (AID 155);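 further: 0% = growth of vehicle-only cultures of the same strain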; details: S. cerevisiae rad50 strain growth inhibition, hits give high values
How it was run: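 Yeast carrying a defined DNA repair defect were exposed to test compounds, and growth was compared with vehicle-treated controls to give percent inhibition.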

[2] = NCI Yeast Anticancer Drug Screen. Data for the mec2-1 strain (AID 157); details: S. cerevisiae mec2-1 strain, hits give high values
How it was run: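 Each compound was tested on mec2-1 yeast, a strain altered in DNA damage repair or cell cycle control. Growth inhibition is reported relative to vehicle.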

[3] = NCI Yeast Anticancer Drug Screen. Data for the sgs1 mgt1 strain (AID 161);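 further: 0% = growth of cultures given vehicle only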; details: S. cerevisiae sgs1 mgt1 strain, hits give high values
How it was run: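 Read-out: growth inhibition vs vehicle controls. Cells: mutant yeast strain deficient in DNA damage repair.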

[4] = NCI Yeast Anticancer Drug Screen. Data for the cln2 rad14 strain (AID 165);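 further: 0% = growth equal to vehicle treated cultures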; details: S. cerevisiae cln2 rad14 strain, hits give high values
How it was run: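 Test compounds were added to cln2 rad14 yeast cultures; inhibition of growth was then determined by comparison with vehicle treatment.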

[5] = NCI Yeast Anticancer Drug Screen. Data for the bub3 strain (AID 167); details: S. cerevisiae bub3 mutant strain, hits give high values
How it was run: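 Compounds were applied to a genetically altered yeast strain carrying a cell-cycle control defect. Growth inhibition was scored against vehicle-treated controls.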

[6] = NCI Yeast Anticancer Drug Screen. Data for the mlh1 rad18 strain (AID 175); details: S. cerevisiae mlh1 rad18 strain growth inhibition, hits give high values
How it was run: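 Inhibition values reflect reduced growth of mutant yeast versus vehicle-treated controls following compound exposure; the mutations affect DNA damage repair.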

[7] = at 5.0 µM (retest, dose inferred, filed as 0.5)
[8] = at 50.0 µM (retest, dose inferred, filed as 5.0)

Structure (SMILES)	growth inhibition [1, 7]	growth inhibition [1, 8]	growth inhibition [2, 7]	growth inhibition [2, 8]	growth inhibition [3, 7]	growth inhibition [3, 8]	growth inhibition [4, 7]	growth inhibition [4, 8]	growth inhibition [5, 7]	growth inhibition [5, 8]	growth inhibition [6, 7]	growth inhibition [6, 8]	growth inhibition ([1]; at 50.0 µM)	growth inhibition ([3]; at 50.0 µM)	growth inhibition ([4]; at 50.0 µM)	growth inhibition ([5]; at 50.0 µM)	growth inhibition ([6]; at 50.0 µM)	growth inhibition ([2]; at 50.0 µM)
O=C(CBr)OCC(O)CCl (stereo unspecified)	92% (active)	99% (active)	70% (active)	100% (active)	96% (active)	100% (active)	49%	99% (active)	79% (active)	100% (active)	47%	99% (active)	–	–	–	–	–	–
CCCCCN1C(=O)C2C(C1=O)C1(Cl)C(Cl)=C(Cl)C2(Cl)C1(Cl)Cl (stereo unspecified)	37%	95% (active)	–	–	16%	95% (active)	16%	95% (active)	12%	96% (active)	33%	96% (active)	97% (active)	96.4% (active)	95.2% (active)	97.5% (active)	95.6% (active)	–
CCC(=O)O.[Ag]	98% (active)	98% (active)	–	–	99% (active)	98% (active)	98% (active)	97% (active)	99% (active)	97% (active)	99% (active)	97% (active)	91.2% (active)	91.6% (active)	90.3% (active)	91% (active)	90.3% (active)	–
C[CH2][Sn]([CH2]C)([CH2]C)[CH2]C	6%	54%	3%	22%	-3%	58%	-6%	12%	0%	35%	-8%	44%	–	–	–	–	–	–
CC1CCN(C(CC(=O)c2ccccc2)C(=O)c2ccccc2)CC1 (stereo unspecified)	20%	99% (active)	7%	100% (active)	21%	99% (active)	9%	99% (active)	13%	100% (active)	-2%	98% (active)	–	–	–	–	–	–
CC/C(=C\c1ccc(Cl)c(Cl)c1)[N+](=O)[O-]	97% (active)	99% (active)	52%	100% (active)	99% (active)	100% (active)	13%	99% (active)	60%	99% (active)	14%	99% (active)	–	–	–	–	–	–
O=C1C=C(N2CC2)C(=O)C=C1N1CC1	91% (active)	98% (active)	90% (active)	99% (active)	27%	41%	24%	25%	20%	55%	94% (active)	97% (active)	–	88% (active)	89.2% (active)	87.7% (active)	–	–
O=[C-]c1ccccc1[C-]=O.[Pd+2].c1ccc([PH+](c2ccccc2)c2ccccc2)cc1.c1ccc([PH+](c2ccccc2)c2ccccc2)cc1	11%	44%	–	–	23%	69%	5%	40%	4%	97% (active)	14%	80% (active)	34.6%	84.5% (active)	-0.7%	14.7%	60.9%	–
O=C(O)c1ccc(I)cc1.[Ni]	–	–	–	–	–	–	–	–	–	–	–	–	82.8% (active)	57.1%	8.85%	–	–	5.7%
CC1CCN(CCC(=O)CC(c2ccccc2)c2c(O)c3ccccc3oc2=O)CC1 (stereo unspecified)	16%	16%	–	–	12%	12%	2%	2%	4%	4%	18%	18%	87.3% (active)	88% (active)	89.8% (active)	87.7% (active)	88.3% (active)	–
CC(=O)[CH-]C(C)=O.CC(=O)[CH-]C(C)=O.N=CC=N.[Sn+2]	95% (active)	98% (active)	–	–	–	–	87% (active)	97% (active)	98% (active)	99% (active)	–	–	88.2% (active)	–	93.5% (active)	93.3% (active)	–	–
CC(=O)c1cc(CN(CCCl)CCCl)c(O)c(CN(CCCl)CCCl)c1O	5%	12%	-13%	14%	–	–	4%	6%	3%	6%	-4%	45%	90.5% (active)	–	63.1%	78.6% (active)	89.5% (active)	77.7% (active)
